The values below come from PubChem BioAssay.

SMILES strings stand for the structures. Calls of active or inactive are those of the source.

Test [1] concerns PRMT1 (protein arginine N-methyltransferase 1). Kind of test: PRMT1 binders on small-molecule microarrays, primary screen, biochemical, small-molecule microarray, 635 nm fluorescence (AID 1088).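 Further: binding of Prmt1 protein to compounds spotted on small-molecule microarray slides.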 The note with it: small-molecule microarray binding, higher = more signal.
Test [2] in a line: yeast growth modulation, basal conditions, primary screen, YJM789 clinical isolate, OD600, 24 h (AID 1089).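 Further: growth of clinical yeast isolate S. cerevisiae YJM 789 seeded 1000 cells per well; test concentration not given here.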 The note with it: S. cerevisiae YJM789 growth, higher = more signal, called active from +8 up or from −8 down.
Test [3] in a line: fission yeast growth modulation, primary screen, strain 972, OD600, 24 h, no modulator (AID 1090).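 Further: basal condition with compound alone and no growth modifier present; test concentration not given here.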 The note with it: S. pombe 972 growth, higher = more signal, called active from +8 up or from −8 down.
The nature of test [4]: S. cerevisiae growth modulation with rapamycin, primary screen, strain BY4716, OD600, 96 h (AID 1091). Further: test concentration not given here. The note with it: higher = more signal, called active from +8 up or from −8 down.
Test [5] has as its target Torsin-1A-interacting protein 2 (Homo sapiens) (UniProt Q8NFQ8). Put plainly: LULL1 binders on small-molecule microarray, primary screen, cell lysate, human LULL1 lysate, 635/667 nm fluorescence (AID 1092).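 Further: probe is lysate of COS7 cells overexpressing human LULL1; score merges per-feature 667 nm fluorescence with signal-to-noise.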 Conditions: hLULL1 lysate binding, 635 nm fluorescence, higher = more signal.
A short description of test [6]: E. coli growth modulation, two-sided OD650, primary screen, E. coli filamentation project, strain DRC41, 24 h (AID 1093).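 Further: MC1000 strain lacking acrAB efflux and sulA so SOS filamentation is blocked; test concentration not given here.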 Conditions: OD650, 24 h, higher = more signal, called active from +8 up or from −8 down.
A short description of test [7]: small-molecule microarray binders of probe aLefty2, primary screen, biochemical, biotinylated probe, 635/667 nm fluorescence (AID 1094).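 Further: score merges spot fluorescence near 667 nm with spot signal-to-noise ratio.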 Conditions: higher = more signal.
Test [8] relates to Noggin (protein binding on small-molecule microarray). Put plainly: Noggin binders on small-molecule microarray, primary screen, biochemical, 635/667 nm fluorescence (AID 1095).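 Further: score merges 667 nm feature fluorescence with signal to noise over triplicate slides.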 The note with it: 635 nm fluorescence, higher = more signal.
In test [9] the target is Neurogenic locus notch homolog protein 3 (Homo sapiens) (UniProt Q9UM47). Kind of test: NOTCH3 binders on small-molecule microarray, primary screen, biochemical, 635/667 nm fluorescence (AID 1096). The note with it: NOTCH3 binding, 635 nm fluorescence, higher = more signal.
Neurogenic locus notch homolog protein 3 (Homo sapiens), sequence (Q9UM47 whole entry, looked up): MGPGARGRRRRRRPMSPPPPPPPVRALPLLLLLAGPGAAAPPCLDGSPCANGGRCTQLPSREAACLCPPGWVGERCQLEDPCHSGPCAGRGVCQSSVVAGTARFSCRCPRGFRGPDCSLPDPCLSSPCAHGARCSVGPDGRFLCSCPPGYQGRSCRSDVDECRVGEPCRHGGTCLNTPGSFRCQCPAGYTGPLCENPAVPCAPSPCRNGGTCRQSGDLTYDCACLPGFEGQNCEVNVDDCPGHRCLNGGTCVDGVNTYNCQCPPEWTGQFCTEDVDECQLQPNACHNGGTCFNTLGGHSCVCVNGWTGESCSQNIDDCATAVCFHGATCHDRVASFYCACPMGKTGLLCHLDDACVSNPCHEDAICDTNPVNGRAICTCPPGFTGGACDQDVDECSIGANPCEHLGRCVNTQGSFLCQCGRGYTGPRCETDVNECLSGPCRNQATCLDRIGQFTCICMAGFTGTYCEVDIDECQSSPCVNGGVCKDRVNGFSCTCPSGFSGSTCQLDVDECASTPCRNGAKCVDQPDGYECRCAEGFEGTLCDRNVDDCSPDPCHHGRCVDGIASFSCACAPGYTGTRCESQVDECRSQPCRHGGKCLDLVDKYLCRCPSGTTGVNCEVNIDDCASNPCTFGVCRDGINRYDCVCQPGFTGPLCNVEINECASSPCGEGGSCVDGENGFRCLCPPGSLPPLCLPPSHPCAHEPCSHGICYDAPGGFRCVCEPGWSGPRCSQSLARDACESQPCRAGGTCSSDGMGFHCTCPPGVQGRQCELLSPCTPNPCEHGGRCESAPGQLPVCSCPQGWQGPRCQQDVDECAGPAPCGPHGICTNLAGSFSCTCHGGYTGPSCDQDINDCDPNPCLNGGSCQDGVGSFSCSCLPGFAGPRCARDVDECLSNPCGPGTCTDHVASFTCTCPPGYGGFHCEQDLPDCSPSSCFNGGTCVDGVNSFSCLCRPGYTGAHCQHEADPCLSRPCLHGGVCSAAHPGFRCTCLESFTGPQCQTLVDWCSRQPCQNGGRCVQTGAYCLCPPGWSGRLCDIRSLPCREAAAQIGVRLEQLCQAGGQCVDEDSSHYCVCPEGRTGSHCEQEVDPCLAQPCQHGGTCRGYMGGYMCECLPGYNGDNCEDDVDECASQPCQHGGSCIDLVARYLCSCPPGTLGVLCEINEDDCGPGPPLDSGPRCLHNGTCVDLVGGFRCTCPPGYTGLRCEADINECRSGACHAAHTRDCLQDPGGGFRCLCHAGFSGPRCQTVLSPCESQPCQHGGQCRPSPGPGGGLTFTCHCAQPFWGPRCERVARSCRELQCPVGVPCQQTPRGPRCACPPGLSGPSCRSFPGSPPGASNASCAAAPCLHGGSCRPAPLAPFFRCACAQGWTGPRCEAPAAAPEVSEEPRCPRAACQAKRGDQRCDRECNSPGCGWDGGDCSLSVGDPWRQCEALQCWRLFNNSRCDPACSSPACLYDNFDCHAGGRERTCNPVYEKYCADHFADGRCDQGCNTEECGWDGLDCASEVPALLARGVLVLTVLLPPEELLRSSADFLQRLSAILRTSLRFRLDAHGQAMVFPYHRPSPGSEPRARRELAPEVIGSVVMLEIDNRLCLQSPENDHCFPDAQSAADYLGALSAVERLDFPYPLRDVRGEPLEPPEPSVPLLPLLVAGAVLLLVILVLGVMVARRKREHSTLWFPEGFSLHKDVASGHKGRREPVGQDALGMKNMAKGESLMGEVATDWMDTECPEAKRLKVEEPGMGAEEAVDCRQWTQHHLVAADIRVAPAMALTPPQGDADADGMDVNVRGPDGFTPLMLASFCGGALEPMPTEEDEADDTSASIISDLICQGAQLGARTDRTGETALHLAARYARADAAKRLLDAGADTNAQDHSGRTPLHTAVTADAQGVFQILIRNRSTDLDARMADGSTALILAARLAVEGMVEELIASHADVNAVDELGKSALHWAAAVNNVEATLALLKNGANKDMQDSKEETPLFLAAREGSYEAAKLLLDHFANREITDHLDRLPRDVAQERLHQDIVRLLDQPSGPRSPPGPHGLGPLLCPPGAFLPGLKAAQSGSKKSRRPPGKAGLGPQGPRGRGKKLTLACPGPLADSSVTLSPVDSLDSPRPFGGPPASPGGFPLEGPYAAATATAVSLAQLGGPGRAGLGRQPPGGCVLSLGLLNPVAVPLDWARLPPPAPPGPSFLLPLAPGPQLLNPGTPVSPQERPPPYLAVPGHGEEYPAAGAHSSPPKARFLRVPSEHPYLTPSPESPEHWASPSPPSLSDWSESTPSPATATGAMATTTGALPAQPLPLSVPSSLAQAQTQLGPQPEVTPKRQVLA
Test [10] can be described thus: small-molecule microarray binders of probe aEGFR, primary screen, biochemical, biotinylated probe, 635/667 nm fluorescence (AID 1097).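 Further: probe is a biotinylated anti-EGFR antibody binding compounds printed on slides; score combines fluorescence near 667 nm and signal to noise of each spot.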 The note with it: higher = more signal.
Test [11] concerns Plasmodium falciparum Sir2 (PF13_0152, Sir2A). Kind of test: pfSir2 binders on small-molecule microarrays, primary screen, biochemical, small-molecule microarray, 635 nm fluorescence (AID 1098).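 Further: score merges spot fluorescence intensity with its signal-to-noise ratio.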 The note with it: small-molecule microarray binding, fluorescence 635 nm; higher = more signal.
Test [12] in a line: small-molecule microarray binders of probe aDKK1, primary screen, biochemical, biotinylated probe, 635/667 nm fluorescence (AID 1099).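 Further: score merges 667nm spot fluorescence with signal to noise across triplicate slides; reference of the scale not given here.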 Conditions: higher = more signal.
The nature of test [13]: small-molecule microarray binders of probe aCHRDL2, primary screen, biochemical, biotinylated probe, 635/667 nm fluorescence (AID 1100). The note with it: higher = more signal.
The nature of test [14]: splicing luciferase reporter signal modulators, primary screen, spliceosome inhibition project, cell-based, HEK293, splice +/- reporter (AID 1101).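 Further: HEK293 cells carrying a splicing-competent luciferase reporter gene; test concentration not given here.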 The note with it: luminescence, 24 h, higher = more signal, called active from +8 up or from −8 down.
Test [15] has as its target Fibroblast growth factor 10 (Homo sapiens) (UniProt O15520). Kind of test: FGF10 binders on small-molecule microarrays, primary screen, biochemical, small-molecule microarray, 635 nm fluorescence (AID 1102). The note with it: FGF10 binding, fluorescence 635 nm, higher = more signal.
Test [16] relates to glycogen synthase kinase-3 (GSK3A per assay name; protocol says GSK3B). Put plainly: GSK3 binders on small-molecule microarrays, primary screen, biochemical, small-molecule microarray, 635 nm fluorescence, GSK3A (AID 1103). Further: the record names both GSK3A and GSK3B. Conditions: small-molecule microarray binding, fluorescence 635 nm; higher = more signal.
In test [17] the target is Epidermal growth factor receptor (Homo sapiens) (UniProt P00533). Put plainly: EGFR binders on small-molecule microarrays, primary screen, biochemical, small-molecule microarray, 635 nm fluorescence (AID 1104).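 Further: score merges 667 nm emission intensity with spot signal to noise over triplicate slides.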 The note with it: EGFR binding, higher = more signal.
Epidermal growth factor receptor (Homo sapiens), sequence (P00533 whole entry, looked up): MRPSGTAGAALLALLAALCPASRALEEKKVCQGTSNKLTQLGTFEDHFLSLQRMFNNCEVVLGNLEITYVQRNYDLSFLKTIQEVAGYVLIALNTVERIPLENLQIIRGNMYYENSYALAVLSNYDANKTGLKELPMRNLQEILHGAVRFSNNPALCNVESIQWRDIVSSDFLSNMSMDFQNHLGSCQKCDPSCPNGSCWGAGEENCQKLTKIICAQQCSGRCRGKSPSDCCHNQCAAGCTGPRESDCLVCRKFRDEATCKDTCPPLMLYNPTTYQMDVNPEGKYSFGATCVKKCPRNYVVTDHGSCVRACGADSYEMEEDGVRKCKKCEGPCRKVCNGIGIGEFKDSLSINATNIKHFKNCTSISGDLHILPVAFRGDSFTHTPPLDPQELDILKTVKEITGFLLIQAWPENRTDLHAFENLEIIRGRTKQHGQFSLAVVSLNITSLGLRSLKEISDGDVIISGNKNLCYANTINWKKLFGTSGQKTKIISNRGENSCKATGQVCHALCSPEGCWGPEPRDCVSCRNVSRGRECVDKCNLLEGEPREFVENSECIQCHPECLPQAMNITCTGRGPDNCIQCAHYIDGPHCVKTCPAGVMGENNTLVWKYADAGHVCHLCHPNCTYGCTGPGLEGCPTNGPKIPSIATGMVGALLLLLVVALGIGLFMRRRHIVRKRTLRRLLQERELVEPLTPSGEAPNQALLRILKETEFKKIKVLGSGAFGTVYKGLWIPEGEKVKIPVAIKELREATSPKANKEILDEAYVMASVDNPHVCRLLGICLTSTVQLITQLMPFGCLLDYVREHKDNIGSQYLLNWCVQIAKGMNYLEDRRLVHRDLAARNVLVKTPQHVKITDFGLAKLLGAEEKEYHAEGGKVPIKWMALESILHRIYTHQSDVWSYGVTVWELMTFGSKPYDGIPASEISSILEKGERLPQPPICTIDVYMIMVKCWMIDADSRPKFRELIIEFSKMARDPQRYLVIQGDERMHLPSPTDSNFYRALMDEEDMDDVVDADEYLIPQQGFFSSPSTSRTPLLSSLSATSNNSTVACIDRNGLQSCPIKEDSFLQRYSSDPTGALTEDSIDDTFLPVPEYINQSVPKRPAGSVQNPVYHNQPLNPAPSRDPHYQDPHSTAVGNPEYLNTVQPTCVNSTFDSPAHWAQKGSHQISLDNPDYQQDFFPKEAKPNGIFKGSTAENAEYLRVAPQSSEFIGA
Test [18] addresses Follistatin-related protein 3 (Homo sapiens) (UniProt O95633). Kind of test: FSTL3 binders on small-molecule microarrays, primary screen, biochemical, small-molecule microarray, 635 nm fluorescence (AID 1105).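 Further: score merges emission near 667 nm and signal to noise per printed spot across three slides.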 The note with it: FSTL3 binding, higher = more signal.
For test [19], the target named is Dickkopf-related protein 1 (Homo sapiens) (UniProt O94907). Kind of test: DKK1 binders on small-molecule microarrays, primary screen, biochemical, small-molecule microarray, 635 nm fluorescence scan (AID 1106).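 Further: score merges emission near 667 nm with signal to noise over three replicate slides.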 The note with it: DKK1 binding, higher = more signal.
Dickkopf-related protein 1 (Homo sapiens), sequence (O94907 whole entry, looked up): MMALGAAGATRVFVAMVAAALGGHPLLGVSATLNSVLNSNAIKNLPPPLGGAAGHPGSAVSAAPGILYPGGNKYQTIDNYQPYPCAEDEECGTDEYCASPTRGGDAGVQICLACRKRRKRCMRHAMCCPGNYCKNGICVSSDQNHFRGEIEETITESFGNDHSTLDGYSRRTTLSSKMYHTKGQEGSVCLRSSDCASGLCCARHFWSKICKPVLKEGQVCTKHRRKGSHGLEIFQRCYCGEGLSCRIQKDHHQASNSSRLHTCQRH
Test [20] relates to Inhibin beta A chain (activin A). Kind of test: INHBA (activin A) binders on microarrays, primary screen, biochemical, small-molecule microarray, 635 nm fluorescence scan (AID 1107).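 Further: mouse activin A protein probed at 4.33 µg/mL on printed slides; score merges bound-protein fluorescence near 667 nm with spot signal-to-noise.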 The note with it: small-molecule microarray binding, higher = more signal.

Fibroblast growth factor 10 (Homo sapiens), sequence (O15520 whole entry, looked up): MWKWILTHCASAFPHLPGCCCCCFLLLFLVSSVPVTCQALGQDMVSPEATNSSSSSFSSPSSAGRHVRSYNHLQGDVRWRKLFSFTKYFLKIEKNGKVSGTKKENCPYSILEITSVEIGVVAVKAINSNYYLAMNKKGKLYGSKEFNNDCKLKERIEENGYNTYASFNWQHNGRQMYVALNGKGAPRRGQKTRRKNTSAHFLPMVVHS
Follistatin-related protein 3 (Homo sapiens), sequence (O95633 whole entry, looked up): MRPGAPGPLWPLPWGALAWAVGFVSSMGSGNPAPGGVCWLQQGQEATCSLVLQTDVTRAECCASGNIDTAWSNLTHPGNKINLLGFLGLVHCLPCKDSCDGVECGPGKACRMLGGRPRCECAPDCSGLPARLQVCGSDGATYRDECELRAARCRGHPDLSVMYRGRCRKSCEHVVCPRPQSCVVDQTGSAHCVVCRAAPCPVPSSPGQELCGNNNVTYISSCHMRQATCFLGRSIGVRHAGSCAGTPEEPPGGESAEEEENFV
Torsin-1A-interacting protein 2 (Homo sapiens), sequence (Q8NFQ8 whole entry, looked up): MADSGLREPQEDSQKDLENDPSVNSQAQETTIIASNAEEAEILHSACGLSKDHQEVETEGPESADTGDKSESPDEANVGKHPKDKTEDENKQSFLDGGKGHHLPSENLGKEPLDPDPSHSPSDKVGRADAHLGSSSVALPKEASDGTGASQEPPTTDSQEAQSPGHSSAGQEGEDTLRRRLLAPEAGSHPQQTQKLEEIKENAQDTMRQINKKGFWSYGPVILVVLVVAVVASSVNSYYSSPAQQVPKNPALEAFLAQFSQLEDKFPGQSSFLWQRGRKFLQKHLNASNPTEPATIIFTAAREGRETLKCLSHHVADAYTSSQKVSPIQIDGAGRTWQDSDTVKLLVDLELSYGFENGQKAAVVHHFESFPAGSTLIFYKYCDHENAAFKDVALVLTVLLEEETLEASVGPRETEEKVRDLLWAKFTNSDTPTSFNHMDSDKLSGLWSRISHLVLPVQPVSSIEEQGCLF

For the compound `O=C1c2ccccc2[C@@]2(Cc3ccccc3N(CC(F)(F)F)C2=O)[C@H](c2ccc(CO)cc2)N1C1CCCCC1`, the composite z-score in test [1] was determined as 0.778; in test [5], 1.08; in test [7], 0.0598; in [8], 1.05; in [9], 0.601; in test [10], 0.0376. The composite z-score turned out to be 0.208 in test [11]; 0.117 in test [12]; 0.0803 in test [13]; 0.982 in [15]; 0.88 in [16]; 0.229 in [17]. The composite z-score in test [18] came to 0.95; in test [19], 1.02; in test [20], 0.801. For the same compound, the z-score in test [2] is 0.315 (inactive); in test [3], -0.958 (inactive); in test [4], -1.99 (inactive); in [6], 0.825 (inactive); in test [14] it was -0.189 (inactive).
Regarding `NC(=O)NCC#Cc1ccc2c(c1)[C@]1(C(=O)N2)[C@H](C(=O)N2CCCCCCC2)[C@H]2C(=O)O[C@H](c3ccccc3)[C@H](c3ccccc3)N2[C@@H]1c1ccccc1OCCO`, the composite z-score amounted to 1.54 in test [1]; 4.33 in test [5]; 1.65 in test [7]; 1.36 in test [8]; 1.05 in test [9]; 1.3 in test [10]. Further, the composite z-score in [11] was 1.82; in test [12] it was 2.98; in [13] it was 1.66; in [15] it was 1.39; in test [16], 1.38; in [17], 1.7. For the same compound, the composite z-score in [18] worked out at 1.71; in test [19], 2.26; in test [20], 1.86. In addition, the z-score was 0.305 (inactive) in test [2]; -3.26 (inactive) in test [3]; 1 (inactive) in [4]; 1.82 (inactive) in test [6]; 0.0838 (inactive) in test [14].
Consider `CC(C)[C@H]1NC(=O)[C@@]23C(=O)N[C@@H](Cc4ccccc4)C2[C@H](C)[C@@]2(C)O[C@H]2C3/C=C/C/C=C\CNC(=O)[C@H](C)NC1=O` (stereo not given in full), for which the composite z-score is -1.24 in [1]; -0.62 in test [5]; -0.287 in test [7]; -0.632 in test [8]; -0.517 in [9]; -0.255 in [10]. The composite z-score in test [11] is -0.949; in test [12], -0.386; in test [13], -0.256; in test [15], 0.392; in [16], -1.37; in test [17] it was -1.31. The composite z-score in [18] was -0.825; in test [19], -0.443; in test [20], 1.32. The z-score was 0.782 (inactive) in test [2]; 0.469 (inactive) in test [3]; 0.41 (inactive) in test [4]; -0.823 (inactive) in test [6]; 0.616 (inactive) in [14].
`COc1cc2c(cc1OC)CN(C(=O)[C@H]1[C@@H]3C(=O)O[C@@H](c4ccccc4)[C@@H](c4ccccc4)N3[C@@H](c3ccc(O)cc3)[C@]13C(=O)Nc1ccc(C#CC4(O)CCCCCC4)cc13)CC2`: the composite z-score in [1] was 1.41; in [5] it was 3.75; in [7], 0.675; in test [8] it was 1.72; in test [9], 0.991; in test [10], 0.221. Moreover, the composite z-score was 1.75 in test [11]; 0.458 in [12]; 0.46 in test [13]; 1.4 in test [15]; 1.36 in test [16]; 0.853 in [17]. The composite z-score in test [18] amounted to 1.46; in test [19], 1.1; in test [20], 0.616. The z-score in test [2] is 0.377 (inactive); in test [3] it was 0.0581 (inactive); in test [4], 0.695 (inactive); in test [6] it was 0.206 (inactive); in test [14], -0.81 (inactive).
For the compound `CN1C(=O)C2C=CC(C(O)C3CC=CCC3)N(Nc3ccccc3)C2C1=O` (stereo not given), the composite z-score in test [1] is 1.47; in [5], 3.32; in [7] it was 0.344; in test [8] it was 0.584; in [9], 1.06; in test [10], 0.112. Besides, the composite z-score in test [11] was found to be 1.09; in test [12], 0.642; in test [13], 0.533; in test [15], 0.989; in [16], 0.879; in test [17], 1.07. Further, the composite z-score in test [18] amounted to 1.45; in [19], 1.06; in [20] it was 1.3. For the same compound, the z-score is 0.373 (inactive) in test [2]; 0.772 (inactive) in test [3]; 0.726 (inactive) in [4]; -0.623 (inactive) in [6]; 1.2 (inactive) in test [14].
